Shown are actives, neighbours in structure and some others; about 2.4% of the full set was active somewhere.
Cruzain inh noDet = inhibitors of Trypanosoma cruzi cruzain without detergent. Potency, µM, without a hit: max response, negative = inhibition, most hits filed as inhibitors. P25779. AID 1476. hit rate 2.3% among 200,000. purified cruzain, Z-FR-AMC fluorescence, no detergent;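 also: plate controls were enzyme without inhibitor for no effect and buffer without enzyme for full effect; nearly all actives have a fitted effect of over 40% in size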
Target sequence (P25779 123-467 limits assumed): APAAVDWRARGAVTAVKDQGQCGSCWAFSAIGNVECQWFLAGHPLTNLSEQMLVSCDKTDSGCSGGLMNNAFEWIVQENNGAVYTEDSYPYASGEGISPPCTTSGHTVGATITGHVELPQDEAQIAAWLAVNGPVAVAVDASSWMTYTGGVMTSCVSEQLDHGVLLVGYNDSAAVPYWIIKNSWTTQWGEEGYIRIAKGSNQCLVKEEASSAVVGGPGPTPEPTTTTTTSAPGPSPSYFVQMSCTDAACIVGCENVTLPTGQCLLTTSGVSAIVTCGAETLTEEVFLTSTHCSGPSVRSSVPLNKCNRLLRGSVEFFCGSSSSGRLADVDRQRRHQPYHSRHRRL
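Purified cruzain at 1.5 nM, pre-incubated 15 min with compound at room temperature in 100 mM sodium acetate pH 5.5, 5 mM DTT, 0.00005% Triton X-100. Reaction started with 2 uM Z-FR-AMC; AMC fluorescence increase over 60 s gives rate.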
Cruzain Triton = blocks cruzain activity in presence of Triton detergent | Potency, µM, for inactives: max response, negative = inhibition, most hits filed as inhibitors | hit rate 0.43% among 200,000 | P25779 | purified cruzain, Z-FR-AMC fluorescence, 0.01% Triton;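 also: plate controls were neutral wells for no effect and buffer without enzyme for full effect; nearly all actives have a fitted effect of over 40% in size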
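Z-FR-AMC hydrolysis (2 uM substrate) by cruzain (1.5 nM) monitored kinetically at ex 360/em 450 nm after 15 min room-temperature compound exposure; 0.01% Triton X-100, pH 5.5, 5 mM DTT.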
* hit, by the source's call; ? = inconclusive; ! = a repeat was not active. Calls follow the shape of the dose curve; as a rule, active = well fitted curve in the direction sought with a large enough effect; inconclusive = small, poorly fitted or top-dose-only effect, or another doubt; inactive = no such curve, though single readings can be large; an effect the other way counts as inactive or inconclusive. Potency is read from the fitted curve at half-maximal effect.

SMILES | Cruzain inh noDet | Cruzain Triton
CC(C)Oc1ccc(C(=O)NCC(c2ccc(N(C)C)cc2)N2CCc3ccccc32)cc1 (stereo unspecified) | ? | -4.5%
CCOCCCn1c(=N)c(S(=O)(=O)c2ccc(C)cc2)cc2c(=O)n3ccccc3nc21 | -8.3% | -7.3%
Cc1ccc(N2C(=O)CS(=O)(=O)C23C(=O)N(Cc2ccc(Cl)cc2)c2ccccc23)cc1C (stereo unspecified) | 12.6µM* | -2.7%
O=C(c1ccccc1)c1c2c(cc3sc4ccccc4[n+]13)-c1cccc3cccc-2c13 | 25.1µM* | -23.3%
CCCCCCc1cc2cc(S(=O)(=O)c3ccc(C)cc3)c(=O)oc2cc1O | -21.3% | -12.1%
CCOc1ccc(C2=NNC(c3cccs3)=Nc3ccc(OC)cc32)cc1 | ? | -12.1%
Cc1ccc(C)n1NC(=O)c1ccc(Cl)cc1Cl | 12.6µM* | -2.1%
Cc1ncn(-c2ccccc2O)c1C | 0.6% | -3.4%
CCCSC(=O)Cl | 3.5% | 3.5%
CCCCC(=O)OCc1cc(=O)n2nc(C3CCCCC3)sc2n1 | 5.0% | 0.1%
O=C(O)c1ccc(COc2ccc3c4c(c(=O)oc3c2)CCC4)o1 | 0.0% | -4.1%
O=C(Nc1nccs1)C1CCCN(S(=O)(=O)c2cccc3cccnc23)C1 (stereo unspecified) | 3.2% | 1.0%
Oc1cc(O)c2c(c1)O[C@H](c1ccc(O)c(O)c1)[C@@H](O)C2 | 15.8% | 2.3%
O=C(COC(=O)/C=C/c1cccs1)Nc1nc(-c2ccccc2)cs1 | ? | -4.5%
O=C(c1ccc2nc(-c3ccco3)c(-c3ccco3)nc2c1)N1CCN(c2ncccn2)CC1 | ? | 25.1µM*
Cc1nn(-c2ccccc2)c2c1cc1c(=O)n(C)c(=O)nc-1n2-c1cccc(Cl)c1 | 1.2% | -2.2%
CC1CCC(C(C)C)C(OC(=O)C2=C3c4ccccc4S(=O)(=O)N3CC2)C1 (stereo unspecified) | 31.6µM* | ?
CCOC(=O)c1c(NC(=O)CN2C(=O)c3ccccc3C2=O)sc(Cc2ccc3c(c2)OCO3)c1C | 10µM* | -1.0%
CCc1ccc(CNCc2c(C(=O)O)n(Cc3ccc(C)cc3)c3cc(C)ccc23)cc1 | -22.2% | -13.1%
Cc1ccc(-c2csc(NC(=O)COc3ccc(N(C)S(=O)(=O)c4ccc(C)cc4)cc3)n2)cc1 | 6.31µM* | 0.9%
CCSc1nnc(NC(=O)c2cc(-c3ccc(C)c(C)c3O)n[nH]2)s1 | 3.98µM* | -1.6%
CCOC(=O)c1cc(-c2ccccc2)sc1NC(=O)C(C)N1C(=O)NC(C)(c2ccc(Cl)cc2)C1=O (stereo unspecified) | 3.98µM* | 0.2%
CC(=O)Nc1ccc(-c2cc(-c3ccc(NC(C)=O)cc3)nc(-c3ccc(NC(C)=O)cc3)n2)cc1 | 31.6µM* | ?
COc1ccc(Nc2sc(C(=O)c3ccccc3)c(N)c2C(=O)Nc2cc(C)ccc2C)c(OC)c1 | 10µM* | -1.1%
COc1ccc(C(=O)NCC(c2ccc(N(C)C)cc2)N2CCc3ccccc32)cc1 (stereo unspecified) | 12.6µM* | ?
SMILES | Cruzain inh noDet | Cruzain Triton
O=C(NCc1ccc2c(c1)CCN2C(=O)c1ccccc1)c1ccco1 | 5.1% | 0.5%
CCOc1ccc(NC(=O)Cn2c(=O)c(CNc3ccccc3)cc3cc4c(cc32)OCCO4)cc1 | -22.9% | -3.6%
CCCCN(CC)CCNC(=O)C1CCN(c2nnc(C)c3c(C)n(-c4ccc(C)cc4)nc23)CC1 | -1.7% | -4.2%
C/C=C(/CC[C@@H](C)[C@H]1CCC2C3=CC[C@H]4[C@H](C)[C@@H](O)CC[C@]4(C)C3CC[C@@]21C)C(C)C (stereo partly specified) | 3.1% | 7.9%
COc1ccc(N=C2NN=C(c3ccc4c(c3)OCCO4)CS2)cc1 | 25.1µM* | -3.3%
CCOC(=O)c1ccc(NC(=O)c2ccc(NC(=O)c3ccccc3)cc2)cc1 | -15.8% | 4.8%
Cc1ccc(S(=O)(=O)c2nnn3c2nc(NCc2ccc4c(c2)OCO4)c2sccc23)cc1C | 25.1µM* | -5.7%
Cc1csc(NC(=O)CSc2nnc(C)n2Cc2ccco2)n1 | -0.1% | 1.3%
Cc1ccc(NC(=O)/C(C#N)=C/c2cc(C)n(-c3ccc(N4CCOCC4)c([N+](=O)[O-])c3)c2C)c(C)c1 | ? | -1.4%
Cc1cccc(C)c1NC(=O)C(=O)NCC(c1ccc2c(c1)OCO2)N1CCOCC1 (stereo unspecified) | 1.1% | -1.7%
Cc1cccc2cc(C#N)c(SCC(=O)NNC(=O)Cc3ccccc3)nc12 | 25.1µM* | 4.7%
COc1ccc(C(C)=O)cc1CSc1nc2ccccc2c(=O)n1-c1ccccc1 | -20.2% | -10.2%
CCN(CC)S(=O)(=O)c1ccc(-c2nnc(SCc3nnc(-c4ccccc4)o3)o2)cc1 | 25.1µM* | 2.5%
CCOc1ccc(CCNC(=O)C2CCC(CNS(=O)(=O)c3ccc(Cl)cc3)CC2)cc1OCC (stereo unspecified) | 6.9% | -0.1%
CC1(C)CC(=O)c2cc(NC(=O)c3ccccc3)c(=O)oc2C1 | -9.9% | -3.4%
Cc1ccc(C#N)cc1 | -0.7% | 0.8%
C/C(=C\c1ccc(C(=O)O)cc1)c1ccc2c(c1)C(C)(C)CCC2(C)C | 6.31µM*! | -8.4%
COc1cc(/C=C/c2nc(C#N)c(N3CCCCCC3)o2)cc(OC)c1OC | ? | 44.0%
CCn1nnc(NC(=O)c2ccc(-c3ccc(Cl)cc3)o2)n1 | -15.1% | -8.9%
FC(F)(F)c1ccccc1Cl | -2.3% | 4.5%
COc1cccc(NC(=O)CSc2nccn2Cc2ccc3c(c2)OCO3)c1 | 4.2% | -1.1%
CC(=O)c1c(C)[nH]c(C(=O)Nc2nc(-c3ccc(-c4ccccc4)cc3)cs2)c1C | 10µM* | -2.8%
CCCCCCN(C(=O)CCCCCN1C(=O)NC(c2ccc(-c3ccccc3)cc2)C(C(=O)OCc2ccccc2)=C1C)C(C(=O)NCCCC)c1ccc(O)cc1 (stereo unspecified) | 6.31µM* | -1.0%
NC(=O)c1cc(S(=O)(=O)NCC2CCC(C(=O)Nc3ccc(Cl)cc3)CC2)cs1 (stereo unspecified) | -12.1% | 3.5%
Cc1cccc(CC(=O)NCc2nc3cccnc3n2Cc2ccc(F)cc2)c1 | 1.4% | -0.4%
Cc1cc(NC(=O)COC(=O)c2oc3c(Cl)cccc3c2C)no1 | 12.6µM* | 4.1%
CC1=C(C(=O)Nc2ccccc2)C(c2ccco2)C(C#N)=C(SCC(=O)Nc2cccc(C)c2C)N1 (stereo unspecified) | ? | -7.8%
CSc1nnc2c(n1)OC=Nc1ccccc1-2 | -7.3% | -5.9%
CC(=O)[O-].CC(=O)[O-].O.O.O.[Pb+2] | 19.9% | 2.8%

Screening data from PubChem.
